Data: PubChem BioAssay (NCATS)
Several values for one entry are separate records, joined by “and”; a condition that tells them apart may be missing. Equal entries are not always repeated. Inconclusive results are not listed. Where a call stands in place of a potency, no number is given. A number with no mark means an inactive call. Activity calls are given as the source filed them. The call rests on the fitted dose curve; in most records, active means well fitted inhibition curve with a large enough effect; inconclusive means small, poorly fitted or top-dose-only effect; inactive means flat fitted curve, though single readings scatter.

Experiments:
[1] = system: TAB109; experiment: qHTS profiling for inhibitors of Plasmodium falciparum proliferation (AID 504749); further: potency means the concentration at half of the fitted maximal effect; conditions: P. falciparum in erythrocytes, SYBR Green DNA, 72 h; series mostly up to 28.7 µM
How it was run: (§1)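 Infected RBCs, 0.3% parasitemia/2.5% Hct final; cpd 72 h, 37 C, 5% CO2; lysis buffer with saponin/triton/SYBR Green I, o/n RT dark; FI 485/535; norm. to artemisinin (0.29 uM) and DMSO.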

[2] = system: TAB113; experiment: as above; conditions: P. falciparum in erythrocytes, SYBR Green DNA, 72 h; series mostly up to 28.7 µM
How it was run: as §1

[3] = system: TAB165; experiment: as above; conditions: P. falciparum in erythrocytes, SYBR Green DNA, 72 h; series mostly up to 28.7 µM
How it was run: as §1

[4] = system: W2; experiment: as above; conditions: P. falciparum in erythrocytes, SYBR Green DNA, 72 h; series mostly up to 28.7 µM
How it was run: as §1

[5] = system: CRL-7250; experiment: Cytotoxic Profiling of Annotated Libraries Using Quantitative High-Throughput Screening (AID 1296008); conditions: Five cell lines viability, CellTiter-Glo ATP luminescence, 48-72 h; max response: stronger effect = lower value; further: potency means the concentration at half of the fitted maximal effect
How it was run: (§2)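 Cytotoxicity was measured as CellTiter-Glo ATP luminescence, read after 10 min at room temperature. Compound treatment of the cells lasted 48 or 72 hr at 37 degrees Celsius in a qHTS format.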

[6] = system: HEK293; experiment: as above; conditions: Five cell lines viability, CellTiter-Glo ATP luminescence, 48-72 h; max response: stronger effect = lower value
How it was run: as §2

[7] = system: HaCat; experiment: as above; conditions: Five cell lines viability, CellTiter-Glo ATP luminescence, 48-72 h; max response: stronger effect = lower value
How it was run: as §2

[8] = system: NIH3T3; experiment: as above; conditions: Five cell lines viability, CellTiter-Glo ATP luminescence, 48-72 h; max response: stronger effect = lower value
How it was run: as §2

[9] = system: HACAT; experiment: qHTS assay to identify novel small-molecules to repurpose for Merkel cell carcinoma treatment (AID 1296009); conditions: MCC and control cell lines, CellTiter-Glo viability, 72 h
How it was run: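 72 hr, 37 degree celsius; NPC 8-pt / MIPE 11-pt dose response; compound pinned in DMSO; CellTiter-Glo, 10 min RT, luminescence; normalized to no-cell and DMSO controls.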

[10] = system: KB-3-1; experiment: Cytotoxic Profiling of Annotated Libraries Using Quantitative High-Throughput Screening (AID 1296008); conditions: Five cell lines viability, CellTiter-Glo ATP luminescence, 48-72 h; max response: stronger effect = lower value; further: potency means the concentration at half of the fitted maximal effect
How it was run: as §2

[11] = at 44.8 µM (top of the series) unless noted
Further: nearly all actives have a fitted effect of over 60% in size.

## CCCCCCCCCCCCCCCCCCOCC(O)CO (stereo not given)
[1]
  Potency: inactive
[2]
  Potency: inactive
[3]
  Potency: inactive
[4]
  Potency: inactive
[5]
  outcome: inactive
[6]
  outcome: inactive
[7]
  outcome: inactive
[8]
  max response: 4.13%
[9]; [11]
  outcome: inactive

## CN(C)CC[C@@H](c1ccc(Cl)cc1)c1ccccn1
[5]
  max response: 4.72%
[6]
  max response: -2.7%
[7]
  max response: 0.999%
[8]
  outcome: inactive

## C[C@@H]1CN(c2c(F)c(F)c3c(=O)c(C(=O)O)cn(C4CC4)c3c2F)C[C@H](C)N1
[1]
  Potency: inactive
[2]
  Potency: inactive
[3]
  Potency: inactive
[4]
  Potency: inactive
[5]
  max response: -3.49% and -4.42%
[6]
  max response: -18.5% and -5.83%
[7]
  outcome: inactive
[8]
  max response: -2.2% and -0.725%
[9]; at 9.27 µM (top of the series)
  outcome: inactive
[9]; at 17.4 µM (top of the series)
  outcome: inactive

## O=Cc1ccccc1C=O
[1]
  Potency: inactive
[2]
  Potency: inactive
[3]
  Potency: inactive
[4]
  Potency: inactive
[5]
  max response: -8.99%
[6]
  outcome: inactive
[7]
  max response: 3.01%
[10]
  max response: -3.37%
[8]
  outcome: inactive

## CC(C)(O)c1ccccc1CC[C@@H](SCC1(CC(=O)O)CC1)c1cccc(/C=C/c2ccc3ccc(Cl)cc3n2)c1
[5]
  max response: -23.3%
[6]
  max response: 4.81%
[7]
  outcome: inactive
[8]
  max response: -22.4%
  outcome: inactive
[9]; [11]
  outcome: inactive

## Oc1cn2c(n1)Nc1ccc(Cl)c(Cl)c1C2
[1]
  Potency: inactive
[2]
  Potency: inactive
[3]
  Potency: inactive
[4]
  Potency: inactive
[5]
  outcome: inactive
[6]
  outcome: inactive
[7]
  outcome: inactive
[8]
  outcome: inactive
[9]; [11]
  outcome: inactive [at 17.4 µM]

## NS(=O)(=O)c1cc2c(cc1C(F)(F)F)NC(Cc1ccccc1)NS2(=O)=O (stereo not given)
[5]
  max response: -4.39%
[6]
  outcome: inactive
[7]
  outcome: inactive
[8]
  outcome: inactive
[9]; [11]
  outcome: inactive

## COc1cc(C(=O)N2CCOCC2)cc(OC)c1OC
[1]
  Potency: inactive
[2]
  Potency: inactive
[3]
  Potency: inactive
[4]
  Potency: inactive
[5]
  max response: 0.938%
[6]
  max response: 1.96%
[7]
  outcome: inactive
[8]
  outcome: inactive
[9]; [11]
  outcome: inactive

## O=C(O)Cc1sc(-c2ccccc2)nc1-c1ccc(Cl)cc1
[5]
  max response: 3.43%
[6]
  outcome: inactive
[7]
  outcome: inactive
[8]
  max response: -0.692%
[9]; [11]
  outcome: inactive

## C[C@H]1O[C@@H](n2cc(F)c(=O)[nH]c2=O)[C@H](O)[C@@H]1O
[1]
  Potency: inactive
[2]
  Potency: inactive
[3]
  Potency: inactive
[4]
  Potency: inactive
[5]
  max response: -5.52%
[6]
  outcome: inactive
[7]
  Potency: 10.6 µM (active)
[10]
  max response: -0.506%
[8]
  max response: -23.8%

## Nc1ccc(S(=O)(=O)Nc2ccc(Cl)nn2)cc1
[3]
  Potency: 1 µM (active)
[4]
  Potency: inactive
[5]
  max response: -2.16%
[6]
  outcome: inactive
[7]
  max response: 0.946%
[10]
  max response: 14.3% and -6.92%
[8]
  max response: 1.13%

## CC1=C(C/C=C(\C)CCC[C@H](C)CCC[C@H](C)CCCC(C)C)C(=O)c2ccccc2C1=O
[5]
  max response: 1.2%
[6]
  outcome: inactive
[7]
  outcome: inactive
[8]
  max response: 1.11%
[9]; [11]
  outcome: inactive

## NC(=O)NNc1ccccc1
[1]
  Potency: inactive
[2]
  Potency: inactive
[3]
  Potency: inactive
[4]
  Potency: inactive
[5]
  max response: 2.83%
[6]
  max response: 0.574%
[7]
  max response: -7.26%
[10]
  max response: 13.6% and -2.9%
[8]
  max response: -2.02%

## O=C(O)c1ccccc1O
[1]
  Potency: inactive
[2]
  Potency: inactive
[3]
  Potency: inactive
[4]
  Potency: inactive
[5]
  max response: 0.122%
[6]
  outcome: inactive
[7]
  max response: 2.15%
[10]
  max response: 7.74% and -13.4%
[8]
  outcome: inactive
